Results from the supplement of paper PMC6555819.

Tests used:
Test in all cases: PBM binding z-score (relative to random genomic background probes); higher = stronger binding; sequences stand for … in GC…GCGATTGACAGCGTAGAATGAAGG
[1] = system: FXR:RXRa (NR concentration 270 nM, RXRa partner concentration 90 nM)
How it was run: (§1)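 Probes were double-stranded and carried 34-nt variable regions with direct-repeat seeds, single-nucleotide variants, half-site ablations and random human genomic background sequences, printed on custom Agilent 4×180K protein-binding microarrays. Arrays were incubated 1 h with ligand-free nuclear receptor dimers in PBS pH 7.4, 2% milk, 0.02% Triton X-100, 1 mM DTT, 0.2 mg/mL BSA and 0.4 mg/ml salmon testes DNA. Antibodies against each partner (one per run) detected binding, and scanned fluorescence was regression-normalized. Binding z-scores use the random background probes as reference.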

[2] = system: LXRa:RXRa (NR concentration 270 nM, RXRa partner concentration 90 nM)
How it was run: as §1

[3] = system: LXRa homodimer (NR concentration 270 nM)
How it was run: as §1

[4] = system: LXRb:RXRa (NR concentration 270 nM, RXRa partner concentration 90 nM)
How it was run: as §1

[5] = system: LXRb homodimer (NR concentration 270 nM)
How it was run: as §1

[6] = system: PPARa:RXRa (NR concentration 270 nM, RXRa partner concentration 90 nM)
How it was run: as §1

[7] = system: PPARg:RXRa (NR concentration 180 nM, RXRa partner concentration 90 nM)
How it was run: as §1

[8] = system: PPARg:RXRa 270nM:90nM, anti-RXR (NR concentration 270 nM, RXRa partner concentration 90 nM)
How it was run: as §1

[9] = system: PPARg:RXRa 30nM:10nM, anti-RXR (NR concentration 30 nM, RXRa partner concentration 10 nM)
How it was run: as §1

[10] = system: PPARg:RXRa 90nM:30nM, anti-RXR (NR concentration 90 nM, RXRa partner concentration 30 nM)
How it was run: as §1

[11] = system: PPARg:RXRa DBDmut IVT, anti-RXR (DBD mutation: RXRa K156A/R161A, NR concentration 270 nM, RXRa partner concentration 90 nM)
How it was run: as §1

[12] = system: PPARg:RXRa IVT, anti-PPARg (NR concentration 270 nM, RXRa partner concentration 90 nM)
How it was run: as §1

[13] = system: PPARg DBDmut:RXRa IVT, anti-PPARg (DBD mutation: PPARg1 K132A/R137A, NR concentration 270 nM, RXRa partner concentration 90 nM)
How it was run: as §1

[14] = system: PPARg DBDmut IVT, anti-PPARg (DBD mutation: PPARg1 K132A/R137A, NR concentration 270 nM)
How it was run: as §1

[15] = system: PPARg homodimer (NR concentration 180 nM)
How it was run: as §1

[16] = system: PXR:RXRa (NR concentration 270 nM, RXRa partner concentration 90 nM)
How it was run: as §1

[17] = system: PXR homodimer (NR concentration 270 nM)
How it was run: as §1

[18] = system: RARa:RXR (NR concentration 270 nM, RXRa partner concentration 90 nM)
How it was run: as §1

[19] = system: RARa homodimer (NR concentration 270 nM)
How it was run: as §1

[20] = system: RARb:RXRa (NR concentration 270 nM, RXRa partner concentration 90 nM)
How it was run: as §1

Sequence | PBM binding z-score [1] | PBM binding z-score [2] | PBM binding z-score [3] | PBM binding z-score [4] | PBM binding z-score [5] | PBM binding z-score [6] | PBM binding z-score [7] | PBM binding z-score [8] | PBM binding z-score [9] | PBM binding z-score [10] | PBM binding z-score [11] | PBM binding z-score [12] | PBM binding z-score [13] | PBM binding z-score [14] | PBM binding z-score [15] | PBM binding z-score [16] | PBM binding z-score [17] | PBM binding z-score [18] | PBM binding z-score [19] | PBM binding z-score [20]
ATACCAAGGTGATCGTGAGGTCGTTGGTACTAAC | 1.53 | 1.48 | 0.698 | 0.769 | 0.221 | 1.51 | 0.281 | 0.597 | -0.201 | 0.338 | 0.259 | 1.28 | -0.235 | -0.0791 | 0.658 | 2.89 | 0.856 | 2.43 | -0.116 | 1.43
ACATGTAGGTTACATCCGGGTCATTCAGGCTATG | 2.53 | 4.55 | 1.49 | 3.15 | 1.14 | 4.15 | 4.27 | 3.99 | 1.47 | 2.91 | 6.27 | 6.09 | 4.52 | 4.01 | 3.27 | 3.95 | 2.86 | 3.98 | 0.622 | 2.43
AGAAGGAGGTTACCAAAGATCAGGGAAACGCTTG | 0.978 | 5.85 | 0.0257 | 2.9 | 0.368 | 2.79 | 1.84 | 2.1 | 0.736 | 1.37 | 2.51 | 2.63 | 0.699 | 0.604 | 0.719 | 1.25 | 0.551 | 1.46 | 0.412 | 1.89
ATATGTAGGTTAAGGGTCAGTCAGGTTGGTTCGC | 3.7 | 3.26 | 1.44 | 3.34 | 0.965 | 6.05 | 11 | 9.37 | 9.35 | 11.6 | 7.48 | 7.77 | 4.77 | 2.22 | 3.78 | 4.14 | 2.03 | 4.53 | 2.65 | 3.51
ATCGAAAGGTCGTGATGTGAGTATACAGAAAGGC | 4.54 | 3.48 | 0.378 | 3.08 | 0.626 | 4.67 | 3.21 | 3.2 | 1.34 | 2.34 | -0.177 | 1.63 | 1.58 | 1.08 | 1.07 | 2.71 | 0.368 | 3.38 | 0.598 | 3.68
TCTAGCAGGCCAGAGGGTCGCTCAAGAGGTACGG | -2.83 | -0.514 | -0.98 | -0.425 | -1.97 | 0.269 | 0.213 | 1.29 | 1.69 | 1.37 | 0.74 | -0.213 | -1.68 | -1.41 | -0.918 | -0.366 | -0.896 | -0.208 | -1.48 | 0.463
ATATGTAGGTCACATCCGGGTCATTCAGGCTATG | 4.9 | 5.58 | 3.31 | 4.45 | 1.88 | 5.8 | 9.18 | 7.48 | 5.41 | 7.3 | 8.71 | 8.92 | 2.83 | 2.12 | 3.45 | 5.25 | 2.96 | 5.31 | 0.84 | 4.34
